FBA Mtb inh: inhibits M. tuberculosis FBA enzyme | P9WQA3 | purified M. tuberculosis FBA, fluorescence read-out | inhibition, % at 1 µM | actives 2.3% (n = 360,000) | AID 588726; in the data active = inhibition above about 27%;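 also: 0% = vehicle and 100% = reference inhibitor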
GDH-TPI counter: GDH-TPI coupled enzyme inhibition counter-screen | GDH-TPI coupled enzyme counterscreen, NADH absorbance | inhibition, % at 4.8 µM | actives 1.2% (n = 360,000); in the data active = inhibition above about 30%;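 also: 0% = DMSO wells and 100% = wells lacking the enzyme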
Rv3671c inh: inhibitors of M. tuberculosis serine protease Rv3671c. AID 2606. actives 0.048% (n = 320,000). inhibition, % at 5.96 µM. P9WHR9; in the data active = inhibition above about 38%;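 also: extracellular domain of Rv3671c used as enzyme; 0% = enzyme with DMSO and 100% = no enzyme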
Target sequence (P9WHR9 whole entry, looked up, the tested form may be a part): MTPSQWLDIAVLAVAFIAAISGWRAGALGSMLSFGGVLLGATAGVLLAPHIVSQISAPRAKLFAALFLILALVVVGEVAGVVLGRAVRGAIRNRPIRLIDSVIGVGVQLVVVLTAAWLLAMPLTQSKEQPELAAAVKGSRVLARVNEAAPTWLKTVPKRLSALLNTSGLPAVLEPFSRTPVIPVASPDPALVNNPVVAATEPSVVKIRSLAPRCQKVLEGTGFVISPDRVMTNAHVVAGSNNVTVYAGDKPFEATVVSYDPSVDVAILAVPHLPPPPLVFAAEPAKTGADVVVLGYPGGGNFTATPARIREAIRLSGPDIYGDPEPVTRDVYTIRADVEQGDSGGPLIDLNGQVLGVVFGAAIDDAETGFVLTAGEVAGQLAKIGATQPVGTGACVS
Mtb UGM inh: inhibitors of M. tuberculosis UDP-galactopyranose mutase. purified UGM, fluorescence polarization probe displacement. inhibition, % at 10 µM. actives 0.06% (n = 320,000); in the data active = inhibition above about 10%, passing the limit was not always enough
Mtb bLac sens: beta-lactam sensitization of Mtb H37Rv; M. tuberculosis H37Rv growth with meropenem, percent inhibition; inhibition, % at 25 µM; actives 0.27% (n = 330,000); call rule not given here;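 also: growth measured after seven days incubation then overnight dye step; 0% = bacteria only wells and 100% = bacteria with antibiotic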
Starred values were filed as active, the others as inactive; ? = inconclusive; nt = no result given; + = active, no number. An excerpt weighted towards active compounds, which were near 3.5% of everything screened.

SMILES	FBA Mtb inh	GDH-TPI counter	Rv3671c inh	Mtb UGM inh	Mtb bLac sens
COc1ccc(CCNC(=O)COc2cc(C)cc3oc(=O)cc(C)c23)cc1	3	6	-4	-3	6
CCOc1cc(C2Nc3ccccc3C(=O)N2c2ccccc2)ccc1O (stereo not drawn)	10	25	-6	-1	5
O=C(CSC1=NS(=O)(=O)c2cc(F)ccc2N1)NCCc1ccccc1	-2	2	0	2	-10
COc1ccc(-c2ccnc3nc(N4CCOCC4)nn23)cc1	84*	34*	1	-2	5
O=C1N(Cc2ccccc2)c2ccc(Cl)cc2C12OCCO2	-2	5	-2	1	1
COc1ccc(OC)c(NC(=O)c2cc3c(=O)n4ccccc4nc3n2C)c1	-3	6	-5	-1	8
Cc1ccc(-c2ccc(SCC(=O)NCC3CCCO3)nn2)cc1 (stereo not drawn)	5	7	11	1	1
COC(=O)/C(=N/Nc1ccccc1)N1CCCc2ccccc21	-2	34*	3	nt	-5
CC1=NN(C(N)=S)C(=O)C1N=Nc1c(C)n(C)n(-c2ccccc2)c1=O (stereo not drawn)	-11	31*	2	1	-1
CC(=NCc1cccc(Cl)c1)c1nc(-c2ccco2)oc1O	-3	34*	-2	0	7
CN(C)C=Nc1ncc2c3ccccc3n(CCN(C)C)c2c1C#N	7	33*	-17	3	9
Cc1cnc(NC(=O)CSC(=S)N2CCOCC2)s1	1	0	9	-4	5
Cc1cccc(N2CCN(S(=O)(=O)c3c(C)[nH]c(C)c3C(=O)N3CCCC3)CC2C)c1 (stereo not drawn)	0	4	8	-1	1
CC[C@]12c3[nH]c4ccccc4c3CCN1C(=O)C(CC(=O)NCc1ccc(OC)c(OC)c1)C[C@@H]2C(=O)N1CCN(C(=O)C2CC2)CC1 (stereo partly drawn)	3	9	0	5	-9
O=C(c1ccccc1)c1ccc(N2CCOCC2)cc1	3	38*	nt	nt	nt
CC(=O)Nc1ccc(S(=O)(=O)NCC2CCC(C(=O)NCCCN(C)Cc3ccccc3)CC2)cc1 (stereo not drawn)	-2	-4	-5	-1	-3
CCOC(=O)C1(CCc2ccccc2)CCN(C(=O)c2cc(C)nc(C)n2)CC1	-1	3	0	-1	-4
Cc1cc(N2CCOCC2)nc2ccccc12	26	15	-4	0	-8
CC(C)Oc1ccc(S(=O)(=O)N2CCCCC2)cc1NC(=O)C1CCC1	0	6	-1	0	-5
c1ccc(-c2ccc(C3=Nn4c(nnc4-c4cc(-c5ccccc5)n[nH]4)SC3)cc2)cc1	-3	44*	-56	-1	0
COC(=O)C1=CN(c2ccc(OC)cc2)C=C(C(=O)OC)C1c1cccc(F)c1	26	-1	-4	-2	-10
CN(C)c1ccc(C(=O)Nc2cccc(S(=O)(=O)NC3=NCCCCC3)c2)cc1	-1	31*	-2	-2	-4
Cn1c(NC(=O)/C=C/c2ccco2)cc(=O)n(C)c1=O	-4	31*	-2	-2	-5
N#Cc1ccc(-c2cccc3nccn23)cc1	178*	4	nt	nt	nt
COCCn1c(N)c(C(=O)OCc2ccccc2)c2nc3ccccc3nc21	+	0	-40	1	10
SMILES	FBA Mtb inh	GDH-TPI counter	Rv3671c inh	Mtb UGM inh	Mtb bLac sens
CCN(CC)CCN1C(=O)c2ccccc2NC1c1ccc(N(C)C)cc1 (stereo not drawn)	13	0	-5	0	-5
CN(C(=O)C1CCOC1)c1nnc(-c2ccccn2)s1 (stereo not drawn)	15	19	-4	-1	3
COCCCNC(=S)N/N=C/c1ccc(O)cc1	-1	70*	-3	-2	27
O=C(N/N=C/c1ccc(N2CCOCC2)cc1)c1ccc(O)cc1	4	66*	2	0	12
Nc1ccc2nc3c(=O)n(CCc4ccccc4)c(=O)[nH]c3nc2c1	-11	5	-24	?	-5
O=C(Cc1ccccc1)c1ccc(N2CCOCC2)cc1	6	37*	nt	nt	nt
CC(=O)Nc1cncc(-c2cccc(C(=O)NC3CC3)c2)n1	2	11	nt	nt	nt
Cc1cc(O)c2c(c1)C(=O)C13C(=C2O)C(=O)[C@H]2[C@@H](O)[C@@H]1[C@H]1[C@H](O)[C@@H]3C(=O)C3=C(O)c4c(O)cc(C)cc4C(=O)C312 (stereo partly drawn)	-18	38*	-3	9	44
Cc1cccn2c(=O)c3cc(C(=O)NC4CCS(=O)(=O)C4)sc3nc12 (stereo not drawn)	192*	27	0	2	-9
Nc1ccc(-c2nc3ccc(C(=O)O)cc3s2)cc1	nt	54*	4	-1	8
Cc1ccc(NC(=O)CSc2nc(=O)n(CCCN3CCOCC3)c3c2CCCC3)c(C)c1	0	5	5	-4	-1
Cc1ccccc1S(=O)(=O)Nc1nc2ccccc2nc1N1CCc2ccccc2C1	11	10	-18	1	-3
O=C(COC(=O)c1ccccc1O)NCc1ccc2c(c1)OCO2	1	2	-5	0	-3
C=CCc1cc(OC)ccc1OCCOCCN1CCc2ccccc2C1	-2	-3	3	1	-1
O=C(CN1CCN(CC(=O)Nc2ccccc2Cl)CC1)NCC1(N2CCOCC2)CCCCC1	0	5	nt	nt	nt
COc1ccc(/C=C(\NC(=O)c2ccccc2)C(=O)NC2CCS(=O)(=O)C2)cc1 (stereo not drawn)	-1	15	-8	-1	1
CCOCC(=O)Nc1ccc(-c2cn3cccnc3n2)cc1	+	27	-3	0	-6
CCc1ccc(/C=N/NC(=O)c2c[nH]c3ccccc23)s1	3	50*	6	0	2
CCOCCCn1c(=NC(=O)c2cccnc2)c(C(=O)OCC)cc2c(=O)n3ccccc3nc21	145*	12	-1	3	-17
COC(CNC(=O)c1ccc2c3c(onc13)-c1ccccc1C2=O)OC	-1	-1	-44	27*	3
Cc1ccc(S(=O)(=O)N[C@@H](CC(C)C)C(=O)N2CCC(C(=O)N[C@@H](Cc3ccccc3)C(=O)O)CC2)cc1	1	6	-4	1	0
O=C(O)CN1C(=O)S/C(=C\c2cccnc2)C1=O	2	13	3	-1	5
Nn1c(SCC(=O)N2CCOCC2)nnc1C1CC1	-1	2	0	2	-5
Cc1ccc(-c2c(C#N)c(N)n3c(nc4ccccc43)c2C#N)cc1	119*	12	-6	0	-4
CCn1c(C)csc1=NC(=O)c1ccccc1O	0	37*	0	0	-3
SMILES	FBA Mtb inh	GDH-TPI counter	Rv3671c inh	Mtb UGM inh	Mtb bLac sens
COc1ccc(N2CCN(C(=O)COc3ccc4c(C)cc(=O)oc4c3C)CC2)cc1	3	5	-2	3	3
COc1ccc(Cn2c(N)c(C#N)c3nc4ccccc4nc32)cc1OC	15	24	-6	1	69
O=C(/C=C/c1ccco1)Nc1cccc(C(=O)Nc2ccccc2C(=O)O)c1	-3	15	-31	2	0
CCN(C(=O)CSc1nnc(C)c(=O)[nH]1)c1cccc2ccccc12	6	9	-9	3	-8
COC(=O)Cn1c(=O)c2c(n(Cc3ccccc3)c1=O)N/C(=C/c1ccc(OC)cc1)C2=O	-1	41*	1	1	-3
Cc1ccccc1NC(=O)c1cc(-c2ccco2)nc2ccccc12	5	12	nt	nt	nt
COc1ccccc1-c1ccc(C(=O)O)o1	131*	5	8	-1	6
CCn1c2ccccc2c2cc(NC(=O)CNCc3ccccc3OC)ccc21	0	16	8	1	81

Screening data deposited in PubChem BioAssay by several laboratories.
